Laboratory results from PubChem BioAssay (NCI).
About 83,000 compounds went through this panel and 20% of them were active in at least one assay; those are over-represented in the sample as a whole.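 For each line, cells grew in 96-well plates with the test compound present at a single concentration for 48 hours.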 Values without a mark were called inactive. The source made the active and inactive calls. The calls were made as follows: active = growth percent below 10; inactive = the rest.

Legend:
Test in all cases: NCI-60 one-dose screen, 48 h (100 = growth as untreated, 0 = no growth, -100 = all killed)
Details in all cases: 10 µM unless noted
MOLT-4 leukemia = system: MOLT-4 leukemia
SR leukemia = system: SR leukemia
RPMI-8226 leukemia = system: RPMI-8226 leukemia
OVCAR-8 ovarian = system: OVCAR-8 ovarian
OVCAR-5 ovarian = system: OVCAR-5 ovarian
OVCAR-4 ovarian = system: OVCAR-4 ovarian
SK-OV-3 ovarian = system: SK-OV-3 ovarian
IGROV1 ovarian = system: IGROV1 ovarian
OVCAR-3 ovarian = system: OVCAR-3 ovarian
HS 578T breast = system: HS 578T breast
NCI/ADR-RES ovarian = system: NCI/ADR-RES ovarian
T-47D breast = system: T-47D breast
BT-549 breast = system: BT-549 breast
MDA-MB-435 melanoma = system: MDA-MB-435 melanoma
SW-620 colon = system: SW-620 colon
MCF7 breast = system: MCF7 breast
HCT-116 colon = system: HCT-116 colon
HCC-2998 colon = system: HCC-2998 colon
KM12 colon = system: KM12 colon

| Structure (SMILES) | growth (MOLT-4 leukemia) | growth (SR leukemia) | growth (RPMI-8226 leukemia) | growth (OVCAR-8 ovarian) | growth (OVCAR-5 ovarian) | growth (OVCAR-4 ovarian) | growth (SK-OV-3 ovarian) [%] | growth (IGROV1 ovarian) | growth (OVCAR-3 ovarian) | growth (HS 578T breast) | growth (NCI/ADR-RES ovarian) | growth (T-47D breast) [%] | growth (BT-549 breast) | growth (MDA-MB-435 melanoma) | growth (SW-620 colon) | growth (MCF7 breast) | growth (HCT-116 colon) | growth (HCC-2998 colon) | growth (KM12 colon) |
| --- | --- | --- | --- | --- | --- | --- | --- | --- | --- | --- | --- | --- | --- | --- | --- | --- | --- | --- | --- |
| CC[C@H](NC(=O)[C@H]1CCCCN1C)C(=O)N(C)[C@H](C[C@@H](OC(C)=O)c1nc(C(=O)N[C@@H](Cc2ccccc2)C[C@H](C)C(=O)O)cs1)C(C)C | 10.2% | 6.46% (active) | 15.5% | 9.15% (active) | 37.5% | 43.5% | 25.8 | 25.3% | -6.57% (active) | 11.4% | 9.47% (active) | 51.3 | -15.6% (active) | -36.5% (active) | 22.4% | 16.9% | 0.18% (active) | 8.05% (active) | 7.87% (active) |
| COc1cc(/C=C/[N+](=O)[O-])c([N+](=O)[O-])cc1OC | 7.83% (active) | 12.6% | 4.37% (active) | 17% | -3.45% (active) | 6.43% (active) | 103 | -15.6% (active) | -91.7% (active) | 11.8% | 13.5% | 16.5 | 87.3% | 14% | -57.3% (active) | 8.83% (active) | -62.4% (active) | 86.3% | 18.5% |
| C[n+]1c(/C=C/c2ccc(N(CCCl)CCCl)cc2)sc2ccccc21 | 36.8% | 19.7% | 27.5% | 30% | 103% | 72.9% | 55.1 | 75% | 25.5% | 98.8% | 102% | 16.8 | 64.3% | 76.1% | 23.1% | 27.3% | 48.4% | 84.4% | 74.8% |
| O=C(CN1CCN(C(=O)c2ccco2)CC1)Nc1ccc(Cl)cc1C(=O)c1ccccc1Cl | 54.2% | 72.7% | 53.6% | 87.1% | 95.9% | 87.5% | 112 | 57.8% | 115% | 78.3% | 83.4% | 64.3 | 101% | 118% | 86.8% | 84.9% | 86.8% | 97.4% | 89.1% |
| CC(=O)O[C@H](C[C@H](C(C)C)N(C)C(=O)[C@@H](NC(=O)[C@H]1CCCCN1C)C(C)C)c1nc(C(=O)N[C@@H](Cc2ccccc2)C[C@H](C)C(=O)O)c(CCOCc2ccccc2)s1 | 11% | 9.77% (active) | -3.42% (active) | 10.8% | 35.7% | 37% | 44.6 | 10.7% | -6.07% (active) | 11.4% | 9.71% (active) | 62.4 | -36.6% (active) | -49.7% (active) | 28.3% | 25.9% | -22.2% (active) | 16.3% | 5.5% (active) |
| CCOC(=O)N[C@H]1CCc2c(Br)c(OC)c(OC)c(OC)c2-c2ccc(SC)c(=O)cc21 | 5.92% (active) | -5.77% (active) | -6.15% (active) | 20.2% | 32.5% | 5.73% (active) | 52.1 | 12.1% | -29.4% (active) | -1.62% (active) | 11.8% | 42.6 | 3.55% (active) | -54.2% (active) | 16.7% | 10.8% | -5.72% (active) | 14.6% | -8.71% (active) |
| Clc1cccc(N2COOC3(OOC2)C2CC4CC(C2)CC3C4)c1 | 77.8% | 37.7% | 53.8% | 58.1% | 84.3% | 95.3% | 98.1 | -54.4% (active) | 19.2% | 88.6% | 44.4% | 69.4 | 88% | 73.3% | 95.5% | 93.1% | 88.2% | 98.1% | 65.7% |
| COC(=O)[C@@H](C)C[C@H](Cc1ccc(F)cc1)NC(=O)c1csc([C@@H](C[C@H](C(C)C)N(C)C(=O)[C@@H](NC(=O)[C@H]2CCCCN2C)C2CC2)OC(C)=O)n1 | 17.8% | 17.5% | 20.4% | 22.4% | 49.8% | 46% | 29.1 | 30.7% | -25% (active) | 41.1% | 76.4% | 60.1 | -0.522% (active) | -50.1% (active) | 27.2% | 19.6% | 3.44% (active) | 28.8% | 14% |
